Inconclusive results are not listed. Active and inactive are the calls of the source. Rule for the calls: active = hit-call score of the fitted dose curve at least 0.9, where 1 is the maximum; inconclusive = response in the unintended direction; inactive = score below 0.9.
These compounds were tested against human Retinoid X Receptor beta (RXRb), RXRB (gene 6257) (UniProt P28702) (assay: ATG_RXRb_TRANS: Attagene TRANS-FACTORIAL HepG2 Assay for human Retinoid X Receptor beta (RXRb) (AID 2283013)).
Chain of human Retinoid X Receptor beta (RXRb), RXRB (gene 6257) (P28702 whole entry, looked up, the tested form may be a part): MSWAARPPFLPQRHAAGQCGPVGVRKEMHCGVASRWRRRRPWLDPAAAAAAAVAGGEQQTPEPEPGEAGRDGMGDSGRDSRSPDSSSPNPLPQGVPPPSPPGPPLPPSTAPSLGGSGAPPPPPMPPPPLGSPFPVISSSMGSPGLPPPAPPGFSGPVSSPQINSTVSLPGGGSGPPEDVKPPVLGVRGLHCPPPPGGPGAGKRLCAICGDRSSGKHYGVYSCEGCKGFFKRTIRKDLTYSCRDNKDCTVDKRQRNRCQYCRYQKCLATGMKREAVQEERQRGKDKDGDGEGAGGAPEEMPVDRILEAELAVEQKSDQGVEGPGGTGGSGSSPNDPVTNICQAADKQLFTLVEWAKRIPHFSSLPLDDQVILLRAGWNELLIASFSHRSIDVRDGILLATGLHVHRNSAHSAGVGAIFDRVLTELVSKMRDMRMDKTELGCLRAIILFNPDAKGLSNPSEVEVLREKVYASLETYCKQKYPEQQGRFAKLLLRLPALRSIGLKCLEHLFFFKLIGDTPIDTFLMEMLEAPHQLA
Outline: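 Chimeric receptor-Gal4 activity was assessed in transiently transfected human HepG2 cells after 24 h exposure. Transcripts from GAL4-UAS reporters were quantified by fluorescent RT-PCR and capillary electrophoresis, with DMSO as negative control and baseline.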

SMILES | outcome | AC50
CC(C)CCCC(C)CC=O (stereo unspecified) | inactive | –
O=S(=O)(O)c1cc(S(=O)(=O)O)c2ccc3c(S(=O)(=O)O)cc(S(=O)(=O)O)c4ccc1c2c43 | inactive | –
CCN(CC#N)c1cccc(C)c1 | inactive | –
Cc1ccc(C2OC[C@@H]3OC(c4ccc(C)cc4)O[C@H]([C@H](O)CO)[C@@H]3O2)cc1 (stereo partly specified) | inactive | –
CCCCCCCCCCc1ccccc1 | – | 49.1 µM (active)
CCCCCc1ccc(Cl)cc1 | inactive | –
Cc1cc(C)c(C)c(C)c1 | inactive | –
CCCCCCCC(C)=O | inactive | –
c1ccc(CCCc2ccncc2)cc1 | inactive | –
C=CC(=O)NC(C)(C)CS(=O)(=O)O | inactive | –
COc1ccc([C@@H]2CC(=O)c3c(O)cc(O[C@@H]4O[C@H](CO[C@@H]5O[C@@H](C)[C@H](O)[C@@H](O)[C@H]5O)[C@@H](O)[C@H](O)[C@H]4O)cc3O2)cc1OC | inactive | –
[Cl][Nd]([Cl])[Cl] | inactive | –
CCCCC(CC)COCC1CO1 (stereo unspecified) | inactive | –

These compounds were tested against human Thyroid Receptor alpha (THRa1), THRA (gene 7067) (UniProt P10827) (assay: ATG_THRa1_TRANS: Attagene TRANS-FACTORIAL HepG2 Assay for human Thyroid Receptor alpha (THRa1) (AID 2283014)).
Chain of human Thyroid Receptor alpha (THRa1), THRA (gene 7067) (P10827 whole entry, looked up, the tested form may be a part): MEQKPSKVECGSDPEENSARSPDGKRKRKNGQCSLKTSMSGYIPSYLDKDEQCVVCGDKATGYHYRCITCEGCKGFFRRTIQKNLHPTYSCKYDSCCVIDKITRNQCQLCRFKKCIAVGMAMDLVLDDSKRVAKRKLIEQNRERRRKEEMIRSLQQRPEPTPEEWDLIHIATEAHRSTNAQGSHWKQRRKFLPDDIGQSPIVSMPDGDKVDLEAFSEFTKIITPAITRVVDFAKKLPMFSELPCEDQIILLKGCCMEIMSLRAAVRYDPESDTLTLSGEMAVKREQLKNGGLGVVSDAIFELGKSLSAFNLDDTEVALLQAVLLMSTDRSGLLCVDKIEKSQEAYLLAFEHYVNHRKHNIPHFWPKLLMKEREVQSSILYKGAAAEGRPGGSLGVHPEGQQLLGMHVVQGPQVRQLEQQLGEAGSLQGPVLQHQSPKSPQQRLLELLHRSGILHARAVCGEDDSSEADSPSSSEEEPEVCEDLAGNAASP
Outline: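 First, HepG2 cells receive multiple GAL4-UAS reporter units and the chimeric receptor. They are then dosed for 24 h, after which RNA is reverse-transcribed, amplified, labelled, HpaI-cut and sized by capillary electrophoresis; gain relative to DMSO is scored.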

SMILES | outcome
CC(C)CCCC(C)CC=O (stereo unspecified) | inactive
O=S(=O)(O)c1cc(S(=O)(=O)O)c2ccc3c(S(=O)(=O)O)cc(S(=O)(=O)O)c4ccc1c2c43 | inactive
CC(=O)[C@H]1[C@H](C#N)C[C@H]2[C@@H]3CC=C4C[C@@H](O)CC[C@]4(C)[C@H]3CC[C@@]21C | inactive
C=CC(=O)OCCC(=O)O | inactive
Cc1ccc(C2OC[C@@H]3OC(c4ccc(C)cc4)O[C@H]([C@H](O)CO)[C@@H]3O2)cc1 (stereo partly specified) | inactive
CCCCCCCCCCc1ccccc1 | inactive
Cc1cc(C)c(C)c(C)c1 | inactive
[Cl][In]([Cl])[Cl] | inactive
CCCCCCCC(C)=O | inactive
CCCCNc1ccc(NCCCC)c2c1C(=O)c1ccccc1C2=O | inactive
c1ccc(CCCc2ccncc2)cc1 | inactive
COC(=O)c1sccc1S(N)(=O)=O | inactive
C=CC(=O)NC(C)(C)CS(=O)(=O)O | inactive
COc1ccc([C@@H]2CC(=O)c3c(O)cc(O[C@@H]4O[C@H](CO[C@@H]5O[C@@H](C)[C@H](O)[C@@H](O)[C@H]5O)[C@@H](O)[C@H](O)[C@H]4O)cc3O2)cc1OC | inactive
[Cl][Nd]([Cl])[Cl] | inactive
O=C1CCCC(=O)O1 | inactive
CC=CC(=O)N(CC)c1ccccc1C | inactive
CCCCC(CC)COCC1CO1 (stereo unspecified) | inactive
